High-throughput results (PubChem)
Shown are actives, neighbours in structure and some others; about 1.6% of the full set was active somewhere.
KCNQ2 inh: inhibitors of rat KCNQ2 potassium channel | O88943 | CHO-K1 KCNQ2, FluxOR thallium flux, 20 min; hits give low values | B-score at 10 µM | 310,000 compounds, 1.1% hits | AID 2156;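 active = fluorescence ratio B-score at most minus 3 library SDs, with starting brightness B-score within 2 library SDs, cut at about -5.5 in these data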
KCNQ2 pot: potentiators of rat KCNQ2 potassium channel; O88943; CHO-K1 KCNQ2, FluxOR thallium flux fluorescence; hits give high values; B-score at 10 µM; 310,000 compounds, 0.54% hits; AID 2239;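 active = fluorescence ratio B-score at least 3 SD of library B-scores, with initial fluorescence B-score within 3 of them, cut at about 5.3 in these data; same plate scores as AID 2156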;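 note: B-score of peak minus minimum over baseline fluorescence ratio after K+ and Tl+ stimulus; positive B-score means potentiation of KCNQ2 with more thallium influx and brighter signal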
Kir21 conf inh: confirmation of mouse Kir2.1 potassium channel inhibitors; shares compounds with KCNQ2 pot; Kir2.1-expressing cells, FluxOR thallium flux fluorescence; hits give low values; Tl flux remaining, % of negative control (hits give low values), % at 10 µM; 2,300 compounds, 41% hits; AID 2032;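 active = Primary-screen hit whose thallium flux fell at least 3 control SD below untreated wells in both duplicates, with normal baseline fluorescence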
Target sequence (P35561 whole entry, looked up): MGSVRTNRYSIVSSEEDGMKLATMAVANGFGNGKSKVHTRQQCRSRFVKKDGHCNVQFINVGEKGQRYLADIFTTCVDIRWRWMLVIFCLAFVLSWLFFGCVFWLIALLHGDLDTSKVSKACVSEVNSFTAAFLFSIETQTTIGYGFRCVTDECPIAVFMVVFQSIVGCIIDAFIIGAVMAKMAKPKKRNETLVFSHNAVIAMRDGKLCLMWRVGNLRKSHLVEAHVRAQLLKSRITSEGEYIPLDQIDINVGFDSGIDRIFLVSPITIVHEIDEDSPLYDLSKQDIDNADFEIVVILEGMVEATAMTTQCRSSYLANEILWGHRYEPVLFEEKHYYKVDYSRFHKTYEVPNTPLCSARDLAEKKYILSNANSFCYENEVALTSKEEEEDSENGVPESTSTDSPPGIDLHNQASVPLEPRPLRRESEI
HEK293 ctr: parental HEK293 activity in Kir2.1 inhibitor counter-screen; 2,300 compounds, 19% hits; FluxOR signal as % of negative control (100 = no effect), % at 10 µM; parental HEK293 cells, FluxOR thallium flux fluorescence; 0% = unstimulated blank wells; shares compounds with KCNQ2 pot;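 active = dye signal at least 3 control SD above or below untreated wells in both duplicates, raw fluorescence within 3, either direction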;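 note: percent is based on the flux ratio of peak minus minimum fluorescence over baseline F0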
CHO-K1 ctr: alters thallium flux in parental CHO-K1 cells, KCNQ2 counter-screen. FluxOR thallium flux fluorescence; zero = vehicle mean+3SD, 100% = vehicle-minus-blank window. shares compounds with KCNQ2 pot. activity increase over 3SD of controls, % at 10 µM. 1,200 compounds, 43% hits;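 active = signal rise of at least 3 SD above the untreated control mean, in both duplicate wells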;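 note: counter screen of KCNQ2 potentiator hits so any rise reflects channel-independent effects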
KCNQ1 pot spec: selectivity of KCNQ2 potentiators: effect on human KCNQ1. CHO KCNQ1 stable, FluxOR thallium flux fluorescence; beyond 3SD, as % of vehicle-control signal. AID 2283. 1,200 compounds, 28% hits. shares compounds with KCNQ2 pot. activation over 3SD threshold, % at 10 µM;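 active = fluorescence ratio rise of at least 3 SD of vehicle wells above their mean, in both replicate wells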
KCNQ2 pot conf: rat KCNQ2 channel potentiator confirmation | shares compounds with KCNQ2 pot | CHO-KCNQ2 cells, FluxOR thallium flux fluorescence | potentiation, less the hit threshold, % at 10 µM | 1,200 compounds, 68% hits;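 active = fluorescence ratio rising 3 SD or more over the vehicle control mean in both replicates, plus primary screen hit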;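 note: peak minus minimum thallium fluorescence divided by baseline after K/Tl stimulus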
Kir2-1 sel: tests whether KCNQ2 potentiators also affect mouse Kir2.1; shares compounds with KCNQ2 pot; activity over 3SD threshold, % at 10 µM; 1,200 compounds, 2% hits; HEK293 Kir2.1, FluxOR thallium flux fluorescence; AID 2345;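 active = fluorescence ratio rise of at least 3 SD above the vehicle-control mean, seen in both replicates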
KCNQ2 W236L MoA: rat KCNQ2 W236L mutant potentiation by KCNQ2 potentiators; shares compounds with KCNQ2 pot; CHO KCNQ2-W236L, automated patch clamp current; current increase over 3SD of negative controls (%), hits give high values, % at 25 µM; 940 compounds, 10% hits;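 active = current increase at least 3 SD of the untreated controls above them in both duplicate recordings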
A number is an active result; - = inactive; . = no result shown.

SMILES	KCNQ2 inh	KCNQ2 pot	Kir21 conf inh	HEK293 ctr	others
Clc1ccc2c(c1)-c1nnc(Br)n1-c1ccccc1S2	-	-	66%	70%
Nn1c(SC/C=C/c2ccccc2)nnc1-c1ccncc1	-	.	.	.
CNc1nc(C)cc(C)c1S(=O)(=O)c1ccc(C)cc1	-	.	-	-
COc1ccc(OC)c(NC(=O)Cc2ccc(NC3=NC4CS(=O)(=O)CC4S3)cc2)c1 (configuration not stated)	-	.	.	.
N#C/C(=C\c1ccc(-c2cccc([N+](=O)[O-])c2)o1)C(=O)Nc1nc(-c2cccs2)cs1	-	6.8	-	-	CHO-K1 ctr=17;KCNQ1 pot spec=-;KCNQ2 pot conf=-;Kir2-1 sel=-
CCC(C(=O)NCCCN(CC)Cc1ccccc1)n1nc(C)c2sc3ccccc3c2c1=O (configuration not stated)	-	.	47%	64%
COc1ccc(C2=NO[C@@H]3[C@@H]4C[C@@H]([C@H]5C(=O)N(c6ccc7c(c6)OCO7)C(=O)[C@@H]45)[C@H]23)cc1OC	-	.	.	.
COc1cccc(CC2(CO)CCN(CC3=CC[C@H]4C[C@@H]3C4(C)C)CC2)c1	-	-	.	.
CCn1c(CNc2cccc(Cl)c2)nnc1SCC(=O)OC1CCCCC1	-	.	.	.
CCOC(=O)c1c(-c2ccccc2)oc2ccc(OCC(O)CN(C)C)cc12 (configuration not stated)	-5.6	-	-	-
COc1ccc2cnn(-c3ccc(OC(F)(F)F)cc3)c(=O)c2c1OC	-	-	.	.
COc1cc(OC)c(C(=O)N2CCN(c3ccccn3)CC2)cc1OC	-	.	.	.
O=C(NC(=S)Nc1ccccc1O)c1ccccc1Cl	-	.	.	.
Fc1ccc(Nc2nc(N3CCOCC3)c3ccccc3n2)cc1	-	.	.	.
CCOc1ccc(C(CC(=O)O)NC(=O)Cc2ccc(Cl)cc2)cc1 (configuration not stated)	-	.	.	.
CCN(C(=O)CSc1nnnn1-c1ccccc1)C1CCS(=O)(=O)C1 (configuration not stated)	-	.	.	.
Cc1cnc(CN(C)Cc2c(C(=O)N3CCc4ccccc4C3)nc3ccc(Cl)cn23)[nH]1	-	.	.	.
O=C(COc1ccccc1F)NC12CC3CC(CC(C3)C1)C2	-	.	.	.
O=C(NC(=S)Nc1ccc(N2CCCCC2)cc1)c1cccs1	-	5.8	-	126%	CHO-K1 ctr=-;KCNQ1 pot spec=-;KCNQ2 pot conf=3.0;Kir2-1 sel=-;KCNQ2 W236L MoA=-
C=CCN1N=C(c2ccc(NC(=O)c3ccccc3)cc2)CSC1=O	-	.	.	.
CCOc1cc(S(=O)(=O)NCc2ccc3c(c2)OCO3)c(C)cc1C	-	.	65%	-
Cc1nn2c(NCCN(C)C)c3c(nc2c1-c1ccccc1)CCCC3	-	6.1	.	.	CHO-K1 ctr=-;KCNQ1 pot spec=-;KCNQ2 pot conf=-;Kir2-1 sel=-
Cc1ccc(-c2nc3c4ccccc4ccn3c2CN2CCCCC2)cc1	-	.	.	.
CCCCN1C2=NC(c3ccccc3)CN2c2ccccc21 (configuration not stated)	-	.	.	.
Cc1nc2ccccc2c(=O)n1NC(=O)c1ccc([N+](=O)[O-])cc1	-	.	.	.
SMILES	KCNQ2 inh	KCNQ2 pot	Kir21 conf inh	HEK293 ctr	others
Cc1cccn2c(=O)c3cc(S(=O)(=O)c4ccc(Br)cc4)c(=N)n(C4CCCC4)c3nc12	-	-	-	-
Cc1onc(-c2ccccc2)c1C(=O)OCC(=O)Nc1ccc2c(c1)OCO2	-	.	.	.
O=C1CSC(c2ccccc2F)N1c1cc(Cl)ccc1O (configuration not stated)	-	-	-	-
C/C(=N\NC(=O)C(N)=O)c1cccc(C(F)(F)F)c1	-	-	.	.
N/C(=N\OC(=O)c1ccccc1Cl)c1ccccc1	-	.	.	.
O=C(NC(=S)N1CCCCCC1)c1ccc(Cl)cc1Cl	-	9.1	-	238%	CHO-K1 ctr=27;KCNQ1 pot spec=6.1;KCNQ2 pot conf=12;Kir2-1 sel=-;KCNQ2 W236L MoA=-
CC(Sc1ccc(Cl)cc1)C(=O)NCc1ccc2c(c1)OCO2 (configuration not stated)	-	7.7	-	-	CHO-K1 ctr=81;KCNQ1 pot spec=14;KCNQ2 pot conf=3.7;Kir2-1 sel=-;KCNQ2 W236L MoA=-
O=C(Nc1nc(=O)c2ccccc2s1)c1ccc(F)cc1	-	5.8	-	174%	CHO-K1 ctr=-;KCNQ1 pot spec=-;KCNQ2 pot conf=-;Kir2-1 sel=-
Clc1cccc(CN2CCc3c([nH]c4ccccc34)C2)c1	-	.	.	.
CSc1ccc(S(=O)(=O)NCC(=O)OCC(=O)N(Cc2ccccc2)C(C)C)cc1[N+](=O)[O-]	-	-	.	.
O=C(O)c1ccc(NC2=C(Cl)C(=O)c3ccccc3C2=O)cc1	-10.3	-	-	-
COc1cccc(CN=C2Nc3ccccc3CS2)c1	-	.	.	.
O=C(NC(=S)N(CCCCO)C1CCCCC1)c1sc2ccccc2c1Cl	-	17	-	-	CHO-K1 ctr=30;KCNQ1 pot spec=28;KCNQ2 pot conf=56;Kir2-1 sel=-;KCNQ2 W236L MoA=-
CCn1cc(C(=O)NCCN(C)CCc2ccccc2)c(=O)c2cc(S(=O)(=O)N(C)C)ccc21	-	-	.	.
Cc1ccc(C2C(C#N)=C(N)OC3=C2C(=O)CCC3)s1 (configuration not stated)	-	6.5	-	-	CHO-K1 ctr=-;KCNQ1 pot spec=3.7;KCNQ2 pot conf=1.5;Kir2-1 sel=-;KCNQ2 W236L MoA=-
O=C(CSc1nnc(-c2ccc(O)cc2)o1)NNC(=O)c1ccncc1	-	.	.	.
COC(=O)C1=CN(CC2CCCO2)C=C(C(=O)OC)C1c1cc(OC)c(OC)c(OC)c1 (configuration not stated)	-	.	.	.
CC1(C)CN=C(N(C(=O)Nc2ccccc2)c2ccccc2F)S1	-	.	.	.
O=C(NCC(c1cccs1)N1CCOCC1)c1cc([N+](=O)[O-])ccc1Cl (configuration not stated)	-	.	.	.
CCCC(=Nc1ccccc1OC)C1=C(O)CC(c2ccccc2)CC1=O (configuration not stated)	-	.	.	.
CCCCN(CCCC)c1ccc(C(=O)c2ccccc2C(=O)O)c(O)c1	-	8.92	-	-	CHO-K1 ctr=-;KCNQ1 pot spec=-;KCNQ2 pot conf=-;Kir2-1 sel=-;KCNQ2 W236L MoA=-
CC1CCN(CC(=O)Nc2ccc(S(=O)(=O)N3CCCCC3)cc2)CC1	-	-	.	.
COc1ccc(S(=O)(=O)NCCSCc2ccco2)cc1Cl	-	-	58%	-
CCN(CC)CCn1c2c(c(SCC(=O)Nc3ccc4c(c3)OCCO4)nc1=O)CCCC2	-	-	.	.
O=C(NNc1ccc([N+](=O)[O-])cc1)C1CC2CCCC(C1)C2=O (configuration not stated)	-	-	.	.
SMILES	KCNQ2 inh	KCNQ2 pot	Kir21 conf inh	HEK293 ctr	others
N#CC1=C(SCc2ccccc2)NC(=O)CC1c1ccccc1 (configuration not stated)	-	.	41%	-
CCN(Cc1ccc(C#CCCO)cc1)CC1CCCN(CCc2cccc(F)c2)C1 (configuration not stated)	-	.	53%	-
CCCN1C(=O)/C(=C/c2ccc(C)s2)NC1=S	-	14.7	-	216.5%	CHO-K1 ctr=-;KCNQ1 pot spec=-;KCNQ2 pot conf=66.1;Kir2-1 sel=-;KCNQ2 W236L MoA=-
COc1ccc(-c2cc(C(=O)N3CCN(C(c4ccccc4)c4ccccc4)CC3)no2)cc1	-	.	.	.
O=[N+]([O-])c1ccc(CN2CCC(Cc3ccccc3)CC2)cc1	-	-	.	.
CS(=O)(=O)N(CC(=O)Nc1cccc([N+](=O)[O-])c1)c1ccccc1	-	-	.	.
